The test system of test [1] is Plasmodium falciparum Sir2 (PF13_0152, Sir2A). The experiment in a line: pfSir2 binders on small-molecule microarrays, primary screen, biochemical, small-molecule microarray, 635 nm fluorescence (AID 1098).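 Further: score merges spot fluorescence intensity with its signal-to-noise ratio.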 As to conditions: small-molecule microarray binding, fluorescence 635 nm; higher = more signal.
Test [2] in a line: small-molecule microarray binders of probe aDKK1, primary screen, biochemical, biotinylated probe, 635/667 nm fluorescence (AID 1099).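 Further: score merges 667nm spot fluorescence with signal to noise across triplicate slides; reference of the scale not given here.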 To be noted: higher = more signal.
Test [3] can be described thus: small-molecule microarray binders of probe aCHRDL2, primary screen, biochemical, biotinylated probe, 635/667 nm fluorescence (AID 1100). To be noted: higher = more signal.
A short description of test [4]: splicing luciferase reporter signal modulators, primary screen, spliceosome inhibition project, cell-based, HEK293, splice +/- reporter (AID 1101).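 Further: HEK293 cells carrying a splicing-competent luciferase reporter gene; test concentration not given here.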 To be noted: luminescence, 24 h, higher = more signal, called active from +8 up or from −8 down. A general note: Reporter assays use an easily measured gene product as a stand-in for the process of interest.
Test [5] addresses Fibroblast growth factor 10 (Homo sapiens) (UniProt O15520). Kind of test: FGF10 binders on small-molecule microarrays, primary screen, biochemical, small-molecule microarray, 635 nm fluorescence (AID 1102). As to conditions: FGF10 binding, fluorescence 635 nm, higher = more signal.
In test [6] the test system is glycogen synthase kinase-3 (GSK3A per assay name; protocol says GSK3B). Kind of test: GSK3 binders on small-molecule microarrays, primary screen, biochemical, small-molecule microarray, 635 nm fluorescence, GSK3A (AID 1103). Further: the record names both GSK3A and GSK3B. To be noted: small-molecule microarray binding, fluorescence 635 nm; higher = more signal.
Test [7] deals with Epidermal growth factor receptor (Homo sapiens) (UniProt P00533). The experiment in a line: EGFR binders on small-molecule microarrays, primary screen, biochemical, small-molecule microarray, 635 nm fluorescence (AID 1104).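 Further: score merges 667 nm emission intensity with spot signal to noise over triplicate slides.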 As to conditions: EGFR binding, higher = more signal.
Epidermal growth factor receptor (Homo sapiens), sequence (P00533 whole entry, looked up): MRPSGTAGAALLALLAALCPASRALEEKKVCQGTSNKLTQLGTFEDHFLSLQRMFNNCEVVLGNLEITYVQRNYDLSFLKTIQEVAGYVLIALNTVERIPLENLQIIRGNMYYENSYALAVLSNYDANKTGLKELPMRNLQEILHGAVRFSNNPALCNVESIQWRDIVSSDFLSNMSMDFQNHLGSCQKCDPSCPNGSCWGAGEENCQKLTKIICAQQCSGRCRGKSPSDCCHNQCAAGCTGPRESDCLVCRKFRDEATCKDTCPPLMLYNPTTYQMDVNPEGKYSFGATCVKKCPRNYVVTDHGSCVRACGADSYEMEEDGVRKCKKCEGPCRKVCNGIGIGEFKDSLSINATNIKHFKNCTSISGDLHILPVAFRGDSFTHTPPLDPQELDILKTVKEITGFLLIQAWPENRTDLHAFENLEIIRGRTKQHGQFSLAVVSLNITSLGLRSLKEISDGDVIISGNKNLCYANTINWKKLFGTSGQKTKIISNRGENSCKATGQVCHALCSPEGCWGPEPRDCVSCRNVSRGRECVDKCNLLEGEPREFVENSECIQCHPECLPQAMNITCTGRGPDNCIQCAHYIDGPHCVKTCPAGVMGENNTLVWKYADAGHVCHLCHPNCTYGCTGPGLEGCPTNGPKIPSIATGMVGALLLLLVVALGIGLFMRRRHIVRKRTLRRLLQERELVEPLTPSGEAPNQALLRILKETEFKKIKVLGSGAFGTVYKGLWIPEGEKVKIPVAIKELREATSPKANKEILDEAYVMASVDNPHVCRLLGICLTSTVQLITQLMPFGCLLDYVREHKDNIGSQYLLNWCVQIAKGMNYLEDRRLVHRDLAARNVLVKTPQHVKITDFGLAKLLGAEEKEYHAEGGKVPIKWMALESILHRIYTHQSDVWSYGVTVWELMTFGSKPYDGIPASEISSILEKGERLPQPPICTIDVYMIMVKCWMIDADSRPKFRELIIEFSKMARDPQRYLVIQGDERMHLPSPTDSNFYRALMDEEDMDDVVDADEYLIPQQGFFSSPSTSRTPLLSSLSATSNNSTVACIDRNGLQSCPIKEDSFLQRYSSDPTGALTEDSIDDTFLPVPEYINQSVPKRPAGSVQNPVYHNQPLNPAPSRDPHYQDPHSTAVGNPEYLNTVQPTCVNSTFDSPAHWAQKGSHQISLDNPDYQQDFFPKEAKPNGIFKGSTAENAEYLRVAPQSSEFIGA
The target of test [8] is Follistatin-related protein 3 (Homo sapiens) (UniProt O95633). The experiment in a line: FSTL3 binders on small-molecule microarrays, primary screen, biochemical, small-molecule microarray, 635 nm fluorescence (AID 1105).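 Further: score merges emission near 667 nm and signal to noise per printed spot across three slides.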 As to conditions: FSTL3 binding, higher = more signal.
Follistatin-related protein 3 (Homo sapiens), sequence (O95633 whole entry, looked up): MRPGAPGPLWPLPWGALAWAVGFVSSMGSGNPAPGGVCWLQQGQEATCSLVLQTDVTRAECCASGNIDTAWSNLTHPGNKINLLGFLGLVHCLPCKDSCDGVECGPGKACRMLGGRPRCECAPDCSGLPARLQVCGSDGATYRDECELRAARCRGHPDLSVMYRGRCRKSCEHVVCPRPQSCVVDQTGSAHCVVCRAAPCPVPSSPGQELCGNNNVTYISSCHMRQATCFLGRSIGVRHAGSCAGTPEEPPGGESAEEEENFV
In test [9] the target is Dickkopf-related protein 1 (Homo sapiens) (UniProt O94907). The experiment in a line: DKK1 binders on small-molecule microarrays, primary screen, biochemical, small-molecule microarray, 635 nm fluorescence scan (AID 1106).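 Further: score merges emission near 667 nm with signal to noise over three replicate slides.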 As to conditions: DKK1 binding, higher = more signal.
Dickkopf-related protein 1 (Homo sapiens), sequence (O94907 whole entry, looked up): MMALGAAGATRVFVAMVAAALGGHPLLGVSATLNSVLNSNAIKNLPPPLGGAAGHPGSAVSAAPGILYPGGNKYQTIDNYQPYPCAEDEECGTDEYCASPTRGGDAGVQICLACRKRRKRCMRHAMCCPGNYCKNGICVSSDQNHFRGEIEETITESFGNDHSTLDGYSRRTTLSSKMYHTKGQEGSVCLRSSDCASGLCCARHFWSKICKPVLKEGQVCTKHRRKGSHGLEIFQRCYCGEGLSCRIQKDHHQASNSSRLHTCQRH
Test [10] concerns Inhibin beta A chain (activin A). The experiment in a line: INHBA (activin A) binders on microarrays, primary screen, biochemical, small-molecule microarray, 635 nm fluorescence scan (AID 1107).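 Further: mouse activin A protein probed at 4.33 µg/mL on printed slides; score merges bound-protein fluorescence near 667 nm with spot signal-to-noise.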 As to conditions: small-molecule microarray binding, higher = more signal.

Active and inactive are the calls of the source.

Fibroblast growth factor 10 (Homo sapiens), sequence (O15520 whole entry, looked up): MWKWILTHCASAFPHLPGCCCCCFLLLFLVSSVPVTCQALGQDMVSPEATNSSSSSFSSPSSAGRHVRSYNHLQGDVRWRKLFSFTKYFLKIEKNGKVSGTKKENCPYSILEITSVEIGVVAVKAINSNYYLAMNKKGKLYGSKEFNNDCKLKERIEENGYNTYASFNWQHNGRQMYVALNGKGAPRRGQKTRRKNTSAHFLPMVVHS

As to `CCCCCCCCCC(O)C1C=CC2C(=O)N(c3ccccc3)C(=O)C2N1Nc1cc(OC)c(OC)c(OC)c1` (stereo not given), the composite z-score in test [1] was 1.04; in test [2] it was -0.0249; in [3], 0.662; in test [5] it was -0.4; in [6], -0.214; in test [7] it was -0.381. The values for the composite z-score in [8], in test [9] and in test [10] were -0.246, -1.12 and 0.655, respectively. In addition, the z-score in test [4] was -0.901 (inactive).
For the molecule `COC(=O)[C@@]1(Cc2ccccc2)[C@H]2c3cc(C(=O)N(C)C)n(Cc4ccc(C)o4)c3C[C@H]2CN1C(=O)c1ccccc1`, the composite z-score in test [1] was 0.527; in test [2] it was 2.33; in [3], 1.57; in test [5], 0.93; in test [6], 0.502; in [7], 0.857. The figures for the composite z-score in test [8], in test [9] and in [10] were 0.897, -1.11 and 1.44, respectively. Besides, in [4], the z-score is -2.02 (inactive).
Take `COC(=O)C/C=C/C[C@]1(O)C(=O)N(C)c2ccccc21`: the composite z-score in test [1] was -0.262; in [2], -0.299; in test [3], -0.802; in test [5], 0.791; in test [6], 0.605; in test [7], 0.784. Further, the composite z-score was 0.616 in test [8], 0.949 in [9] and 0.587 in test [10]. Moreover, the z-score in test [4] was -1.38 (inactive).
Consider `COc1ccc(C(=O)Nc2ccc(CN3C(=O)[C@]4(O[C@H](CC(=O)N5Cc6ccccc6C[C@H]5CO)[C@@H]([Si](C)(C)c5ccc(OC)cc5)[C@@H]4C)c4ccccc43)cc2)cc1`, for which the composite z-score was 1.57 in test [1]; -0.196 in test [2]; -0.165 in test [3]; 1.06 in test [5]; 0.837 in test [6]; 0.749 in [7]. The composite z-score is 0.833 in test [8], 0.786 in test [9] and 0.518 in test [10]. In addition, the z-score in test [4] was -1.18 (inactive).
As to `COC(=O)[C@@]1(Cc2ccc(F)cc2)[C@H]2c3cc(C(=O)N4CCCC4)n(Cc4ccc(C)c(F)c4F)c3C[C@H]2CN1C(=O)c1ccccc1`, the composite z-score in test [1] is 0.961; in [2], 0.902; in test [3] it was 0.931; in [5], -0.291; in [6] it was -0.931; in test [7], -0.499. The composite z-score is -1.07 in [8], -0.453 in test [9] and 1.42 in test [10]. Further, the z-score in test [4] is -4.09 (inactive).
For the molecule `C=CCN1C(=O)[C@]2(CCC(=O)OC(C)(C)C)N=C(c3ccc(OCCCO)cc3)O[C@@H]2c2ccccc21`, the composite z-score in test [1] is 0.765; in [2], 0.177; in [3], 0.947; in test [5], -0.184; in test [6], 0.298; in test [7] it was 0.348. The composite z-score was 0.635 in test [8], 0.384 in test [9] and 1.18 in test [10]. In addition, the z-score in [4] was -1.82 (inactive).
In the case of `COCCOC(=O)N1C(=O)[C@@]2(c3cc(C#CC4(O)CCCCCC4)ccc31)[C@H](c1ccc(O)cc1)N1[C@H](c3ccccc3)[C@H](c3ccccc3)OC(=O)[C@H]1[C@@H]2C(=O)N1CCN(c2ncccn2)CC1`, the composite z-score in test [1] amounted to 0.952; in test [2] it was 0.0005; in test [3] it was 0.426; in test [5], 0.425; in [6], 0.788; in test [7] it was 0.149. Besides, the values for the composite z-score in test [8], in [9] and in test [10] were 0.476, 0.063 and -0.275, respectively. In test [4], the z-score is 0.325 (inactive).
As to `O=C1OCCC=C[C@H]2OC34C=CCN(c5ccc6ccccc6c5)C(=O)[C@H]3N(CCCO)C(=O)[C@@H]4C12` (stereo not given in full), the composite z-score in test [1] was 0.933; in test [2] it was -0.258; in test [3], 0.637; in test [5], -1.62; in test [6], -2.21; in test [7], -1.93. For the same molecule, the values for the composite z-score in [8], in [9] and in test [10] were -1.94, -1.8 and -2.42, respectively. Moreover, the z-score in [4] was -1 (inactive).
Consider `COc1cccc(C)c1NC(=O)O[C@H]1[C@H](OC(=O)Nc2ccc3c(c2)OCO3)[C@@H](OC(=O)Nc2ccc3c(c2)OCO3)[C@@H](OC)O[C@@H]1CO`, for which the composite z-score turned out to be 0.264 in test [1]; 0.18 in [2]; 0.232 in test [3]; 1.46 in test [5]; 1.35 in [6]; 0.603 in [7]. The results for the composite z-score in test [8], in test [9] and in [10] were 1.44, 0.708 and 0.724, respectively. In [4], the z-score was -0.23 (inactive).
Take `C=CC[C@]1(C(=O)N2CCOCC2)COC(c2ccc(OCCCO)cc2)=N1`: the composite z-score is 1.76 in test [1]; -0.016 in test [2]; 0.431 in test [3]; 0.66 in test [5]; 0.438 in [6]; -0.238 in test [7]. The composite z-score came to 0.264 in [8], 0.188 in test [9] and 0.976 in test [10]. The z-score in test [4] is -0.612 (inactive).
Regarding `Cc1ccc(S[C@]2(C(=O)O)CC(=O)N(C3CCCCC3)[C@@H]2c2ccc(CO)cc2I)cc1`, the composite z-score in test [1] is 1.48; in test [2], 0.431; in test [3], 0.903; in test [5], 1.27; in test [6] it was 0.797; in test [7] it was -0.131. In addition, the composite z-score in test [8] is 1.04; in test [9], -0.231; in [10], 1.06. Further, the z-score in [4] was -0.443 (inactive).
In the case of `CCCCC=C[C@@H](NC(=O)OCc1ccccc1Cl)c1ccccc1`, the composite z-score in test [1] is 0.732; in test [2] it was 1.53; in test [3] it was 1.09; in test [5], 0.431; in test [6] it was 1.29; in test [7] it was 0.566. Besides, the composite z-score in test [8] was 1.19; in test [9] it was -0.193; in test [10], 0.709. For the same molecule, in test [4], the z-score is 0.233 (inactive).
In the case of `COc1ccc([Si](C)(C)[C@H]2[C@H](CC(=O)N3Cc4ccccc4C[C@H]3CO)O[C@@]3(C(=O)N(Cc4ccc(N5CCOC5=O)cc4)c4ccccc43)[C@@H]2C)cc1`, the composite z-score was 0.149 in test [1]; -0.161 in test [2]; -0.345 in test [3]; 0.878 in test [5]; 0.676 in test [6]; 1.03 in [7]. Besides, the values for the composite z-score in test [8], in test [9] and in [10] were 1.04, 0.929 and 1.05, respectively. Moreover, the z-score in [4] is -0.817 (inactive).
Consider `C=CCC(OC(C)=O)[C@@H]1[C@@H](N(Cc2cccc3ccccc23)C(=O)Cc2ccc(F)cc2)c2cc(OCCCO)ccc2N1C(=O)c1ccc2ccccc2c1` (stereo not given in full), for which the composite z-score in [1] was -0.246; in [2], -0.469; in test [3], 0.0515; in [5], -0.134; in test [6] it was 0.0566; in [7], 0.0199. Further, the composite z-score in test [8] came to 0.565; in test [9], 0.301; in test [10], 1.24. In addition, the z-score in test [4] was -0.527 (inactive).
As for `Cc1ccc(NN2C(C(O)c3c(F)cccc3Cl)C=CC3C(=O)N(C4CCCCC4)C(=O)C32)cc1` (stereo not given), the composite z-score in [1] was 0.338; in test [2], 0.827; in [3], 1.07; in [5], 0.425; in test [6], 1.3; in test [7], -0.184. Moreover, the composite z-score in test [8] was 0.716; in test [9], -0.258; in test [10], 1.32. Besides, the z-score in [4] was -1.19 (inactive).
Regarding `C#Cc1cc2ccccc2oc1=O`, the composite z-score is 0.253 in [1]; -0.265 in [2]; 0.256 in [3]; -0.347 in test [5]; -0.748 in [6]; -2.35 in [7]. Besides, the values for the composite z-score in test [8], in test [9] and in test [10] were -2.4, -1.87 and -1.73, respectively. In test [4], the z-score is 3.33 (inactive).
As for `N#Cc1ccc(NN2C(C(O)c3ccc(Br)cc3)C=CC3C(=O)N(c4ccccc4)C(=O)C32)cc1` (stereo not given), the composite z-score in test [1] came out at 1.17; in test [2] it was 0.96; in test [3], 0.905; in test [5] it was 0.65; in test [6] it was 0.648; in test [7] it was 0.297. The values for the composite z-score in test [8], in [9] and in [10] were 0.743, 0.316 and -0.374, respectively. Besides, the z-score in test [4] was -0.699 (inactive).

The record behind these values is PubChem BioAssay.
